# Laboratory results published in PubChem BioAssay (NCATS).
# Records with an inconclusive call do not appear. A call without a number means that no potency is given here. Values without a mark were called inactive. Calls of active or inactive are those of the source. The call rests on the fitted dose curve; in most records, active means well fitted curve in the direction sought with a large enough effect; inconclusive means small, poorly fitted or top-dose-only effect, or another doubt; inactive means no such curve, though single readings can be large; an effect the other way counts as inactive or inconclusive.
# Assays:
# [1] = tested on: Zika virus NS2B-NS3 protease (unlinked complex); test: Primary screen GU Rhodamine qHTS for Zika virus inhibitors: Unlinked NS2B-NS3 protease assay (AID 1347159); further: nearly all actives have a fitted effect of over 60% in size
# How it was run: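 Buffer 10 mM Tris-HCl pH 8.0, 0.01% Tween 20. Unlinked protease 25 nM; compound preincubation 15 min, RT, protected from light. Substrate Rhod110, 1.5 microM; ~15% conversion in 15 min.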
# [2] = tested on: Zika virus NS2B-NS3 protease (linked construct); test: Primary screen NINDS Rhodamine qHTS for Zika virus inhibitors (AID 1347160); further: nearly all actives have a fitted effect of over 55% in size
# How it was run: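 Aprotinin served as in-plate control. Conditions: 25 nM linked NS2B-NS3, pH 8.0 Tris buffer, titrated compounds, 15 min preincubation and 15 min reaction with 1.5 microM Rhod110 substrate at room temperature.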
# [3] = qHTS to identify inhibitors of the type 1 interferon - major histocompatibility complex class I in skeletal muscle: primary screen against the NCATS Mechanism Interrogation Plate v5.0 (MIPE) Libary (AID 1347411); further: nearly all actives have a fitted effect of over 65% in size; further: potency means the concentration at half of the fitted maximal effect
# How it was run: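 HLA-B HiBit myoblasts, dexamethasone-free medium + 4 ng/ml IFN-b, 24 h compound, 11-pt 1:3 from 46 uM final. Readout: Nano-Glo HiBiT lytic luminescence after 10 min lysis, RT.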
# [4] = molecular target: Calcium and integrin-binding protein 1 (Homo sapiens) (UniProt Q99828); test: Primary qHTS for Identification of Calcium Integrin Binding Protein 1 (CIB1) Competitor (AID 1508620);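 further: GST tagged CIB1 binding a fluorescein labelled alphaIIb integrin peptide tracer; top concentration of the series differs between compounds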
# Chain of Calcium and integrin-binding protein 1 (Homo sapiens) (Q99828 whole entry, looked up): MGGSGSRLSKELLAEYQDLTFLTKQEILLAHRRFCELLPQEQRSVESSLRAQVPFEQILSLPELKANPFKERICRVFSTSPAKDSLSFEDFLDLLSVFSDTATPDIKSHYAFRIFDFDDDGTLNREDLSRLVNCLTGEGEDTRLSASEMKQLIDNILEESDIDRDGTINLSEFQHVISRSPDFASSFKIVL
# How it was run: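 Fluorescence polarization competition: GST-tagged CIB1 (1 uM final) preincubated with compound 15 min at room temperature, then FITC-labelled alphaIIb peptide (100 nM final) added. After 15 min at room temperature, polarization read at Ex 480/Em 540.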
# [5] = Tertiary RLuc qRT-PCR qHTS assay for Zika virus inhibitors (AID 1347169); further: nearly all actives have a fitted effect of over 55% in size; further: potency means the concentration at half of the fitted maximal effect; on activity change, negative = inhibition: top concentration of the series differs between compounds
# How it was run: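 Orthogonal cell-based readout: luminescence measured 1-1.5 hrs after adding live-cell Renilla substrate to Vero cells that had been infected with ZIKV-RLuc (MOI 1-2) post-compound, incubated 48-72 hrs at 37 degrees C.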
# [6] = molecular target: Protein phosphatase 1D (Homo sapiens) (UniProt O15297); test: Rhodamine-PBP qHTS Assay for Modulators of WT P53-Induced Phosphatase 1 (WIP1) (AID 1347425)
# Chain of Protein phosphatase 1D (Homo sapiens) (O15297 whole entry, looked up): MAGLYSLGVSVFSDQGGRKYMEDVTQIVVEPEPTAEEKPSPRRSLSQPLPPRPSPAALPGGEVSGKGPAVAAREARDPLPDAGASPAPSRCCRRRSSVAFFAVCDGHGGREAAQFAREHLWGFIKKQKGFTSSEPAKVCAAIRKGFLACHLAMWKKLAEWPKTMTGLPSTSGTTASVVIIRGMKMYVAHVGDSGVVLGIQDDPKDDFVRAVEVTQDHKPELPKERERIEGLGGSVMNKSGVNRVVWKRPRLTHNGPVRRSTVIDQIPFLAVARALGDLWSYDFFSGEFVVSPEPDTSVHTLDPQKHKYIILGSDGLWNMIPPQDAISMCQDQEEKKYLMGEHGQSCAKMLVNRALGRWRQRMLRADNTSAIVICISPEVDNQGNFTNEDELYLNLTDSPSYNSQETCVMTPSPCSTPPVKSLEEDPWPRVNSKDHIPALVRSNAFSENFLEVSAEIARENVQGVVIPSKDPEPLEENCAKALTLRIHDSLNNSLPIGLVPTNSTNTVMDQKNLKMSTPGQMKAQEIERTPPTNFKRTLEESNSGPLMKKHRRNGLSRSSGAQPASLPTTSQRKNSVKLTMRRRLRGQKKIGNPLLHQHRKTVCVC
# How it was run: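 Read-out: Rhodamine-PBP fluorescence (ex 525/em 598 nm) for released Pi, read each minute for 11 min after adding 10 uM VEPPL-pS-QETFS; signal taken as f1 minus pre-substrate f0. Enzyme 5 nM WIP1 with 1 hr room-temperature compound preincubation.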
# [7] = molecular target: Calcium and integrin-binding protein 1 (Homo sapiens) (UniProt Q99828); test: Confirmatory qHTS for Identification of Calcium Integrin Binding Protein 1 (CIB1) Competitor (AID 1508617); further: nearly all actives have a fitted effect of over 65% in size
# How it was run: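 Fluorescence polarization competition: CIB1-GST (1 uM final) in 5 mM HEPES pH 7.4, 125 mM NaCl, 5 mM CaCl2, 0.01% Tween20 preincubated 15 min RT with compound (up to 114 uM), then FITC-alphaIIb peptide (100 nM) added, 15 min RT.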
# [8] = molecular target: Protein phosphatase 1D (Homo sapiens) (UniProt O15297); test: RapidFire Mass Spectrometry qHTS Assay for Modulators of WT P53-Induced Phosphatase 1 (WIP1) (AID 1347424); further: series mostly up to about 63 µM
# How it was run: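 RapidFire MS readout of dephosphorylated VEPPL-S-QETFS product, with 1 uM isotope-labelled peptide standard. Reaction: 10 nM WIP1, 2 uM phosphopeptide substrate, 5 min, room temperature, after 1 h compound preincubation; stopped with 0.5% formic acid.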
# [9] = Primary qHTS for inhibitors of La Crosse Virus (LACV) - induced cell death in SH-SY5Y cells (AID 1508616);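 further: top concentration of the series differs between compounds; higher means more rescue of cells from virus-induced death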
# How it was run: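 Cytopathicity rescue screen: compounds pinned onto SH-SY5Y cells, which are then infected with LACV (MOI 0.01) and held 6 days at 37C. Percent activity is scaled between infected DMSO control and uninfected DMSO control.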
compound,measurement,setting,value
O=C(Nc1cn[nH]c1-c1nc2ccc(CN3CCOCC3)cc2[nH]1)NC1CC1,Potency,[1],inactive
same,Potency,[2],inactive
same,Potency,[3],3.3 µM (active)
same,outcome,[4],inactive
CC1COC2(CCN(c3nc(=O)c4cc(C(F)(F)F)cc([N+](=O)[O-])c4s3)CC2)O1 (stereo unspecified),Potency,[1],inactive
same,Potency,[2],inactive
same,Potency,[3],inactive
same,outcome,[4],inactive
NC(=O)c1cccc2cn(-c3ccc([C@@H]4CCCNC4)cc3)nc12,Potency,[1],inactive
same,Potency,[2],inactive
same,Potency,[3],inactive
same,outcome,[4],inactive
OCCCNc1cc(-c2ccnc(Nc3cccc(Cl)c3)n2)ccn1,Potency,[1],inactive
same,Potency,[2],inactive
same,Potency,[3],0.0415 µM (active)
same,outcome,[4],inactive
CC[C@@H]1C(=O)N(C)c2cnc(Nc3ccc(C(=O)NC4CCC(N5CCN(CC6CC6)CC5)CC4)cc3OC)nc2N1C(C)C (stereo partly specified),Potency,[1],inactive
same,Potency,[2],inactive
same,Potency,[3],6.58 µM (active)
same,outcome,[4],inactive
Cc1c(NC(=O)OC[C@@H]2COCCN2)cn2ncnc(Nc3ccc4c(cnn4Cc4cccc(F)c4)c3)c12,Potency,[1],inactive
same,Potency,[2],inactive
same,Potency,[3],inactive
same,outcome,[4],inactive
COc1ccc(C(=O)CC2(O)C(=O)Nc3c(Cl)ccc(Cl)c32)cc1 (stereo unspecified),Potency,[3],inactive
Cc1cc(Nc2cc(N3CCN(C)CC3)nc(Sc3ccc(NC(=O)C4CC4)cc3)n2)n[nH]1,Potency,[3],inactive
COc1cc2c(cc1-c1c(C)noc1C)ncc1[nH]c(=O)n([C@H](C)c3ccccn3)c12,Potency,[5],0.37 µM (active)
CC(C)c1ccccc1Cc1cc(C(=O)Nc2ccc(S(=O)(=O)c3ccccc3C(C)(C)C)cc2)c(O)c(O)c1O,Potency,[5],inactive
Cc1nc2ccc(CN(C)c3ccc(C(=O)N[C@@H](CCC(=O)O)C(=O)O)s3)cc2c(=O)[nH]1,outcome,[6],inactive
CC(=O)SC[C@@H](C)C(=O)N1CCC[C@H]1C(=O)N[C@@H](Cc1ccccc1)C(=O)O,outcome,[6],inactive
CC(C)(O)CCc1ccc(OCc2cc(-c3cccc(OC(F)F)c3)c3ncccc3c2)cc1,Potency,[7],inactive
OCc1ccc(-c2ccc(-c3ccc(CO)s3)o2)s1,Potency,[7],inactive
C[C@@H]1CN(CC(=O)Nc2ccc3c(c2)Cc2cccc(-c4cc(=O)cc(N5CCOCC5)o4)c2S3)C[C@H](C)O1,Potency,[3],inactive
same,outcome,[4],inactive
CNC(=O)c1ccc(-c2cnc3ncc(Cc4ccc5ncccc5c4)n3n2)cc1F,Potency,[3],inactive
same,outcome,[4],inactive
Cc1nc2cnc3ccc(C#Cc4cccnc4)cc3c2n1-c1ccc(C(C)(C)C#N)cc1,Potency,[3],14.7 µM (active)
same,outcome,[4],inactive
CN1CCN(c2cc(C(=O)Nc3ccc4c(c3)-c3c(c(C(N)=O)nn3-c3ccc(F)cc3)CC4)c(Cl)cn2)CC1,Potency,[3],18.6 µM (active)
same,outcome,[4],inactive
CC(=O)OCC(=O)[C@@]1(O)[C@H](C)C[C@H]2[C@@H]3C=C(C)C4=Cc5c(cnn5-c5ccccc5)C[C@]4(C)[C@@H]3[C@@H](O)C[C@@]21C,Potency,[3],inactive
same,outcome,[4],inactive
CC(C)c1ccc(Cn2ccc3c4c(N)nc(NC5CC5)nc4ccc32)cc1,Potency,[3],4.66 µM (active)
same,outcome,[4],inactive
CN1c2cc(O)c(N=NC(N)=O)cc2CC1S(=O)(=O)O (stereo unspecified),Potency,[3],inactive
same,outcome,[4],inactive
CCN1CCN(CC(=O)Nc2ccc(-c3cccc4c(=O)cc(N5CCOCC5)oc34)c3sc4ccccc4c23)CC1,Potency,[3],inactive
same,outcome,[4],inactive
CC[C@@H]1C(=O)N(C)c2cnc(Nc3ccc(C(=O)NC4CCN(C)CC4)cc3OC)nc2N1C1CCCC1,Potency,[3],16.5 µM (active)
same,outcome,[4],inactive
O=C(NCCCNc1nc(Nc2cccc(NC(=O)N3CCCC3)c2)ncc1I)c1cccs1,Potency,[3],inactive
same,outcome,[4],inactive
C=CC(=O)Nc1cc2c(Nc3ccc(F)c(Cl)c3)ncnc2cc1OCCCN1CCOCC1,Potency,[3],11.7 µM (active)
same,Potency,[8],inactive
same,outcome,[6],inactive
same,outcome,[4],inactive
COc1ccc(CC2c3cc(OC)c(OC)cc3CC[N+]2(C)CCC(=O)OCCCCCOC(=O)CC[N+]2(C)CCc3cc(OC)c(OC)cc3C2Cc2ccc(OC)c(OC)c2)cc1OC (stereo unspecified),Potency,[3],inactive
same,"activity change, negative = inhibition",[4],-3.2% [at 6.45 µM]
COC(=O)C[C@](O)(CCCC(C)(C)O)C(=O)O[C@@H]1C(OC)=C[C@]23CCCN2CCc2cc4c(cc2[C@H]13)OCO4,Potency,[3],0.093 µM (active)
same,outcome,[4],inactive
CN(C)CCCN=c1c2ccccc2n(C)c2[nH]c(=O)n(C)c(=O)c12,Potency,[3],16.5 µM (active)
same,outcome,[4],inactive
CC[C@H](CO)Nc1nc(NCc2ccccc2)c2ncn(C(C)C)c2n1,Potency,[3],29.4 µM (active)
COC(=O)C1=C(C)NC(C)=C(C(=O)OCCN2CCN(C(c3ccccc3)c3ccccc3)CC2)C1c1cccc([N+](=O)[O-])c1 (stereo unspecified),Potency,[3],inactive
same,Potency,[8],inactive
same,outcome,[6],inactive
same,outcome,[9],inactive
same,outcome,[4],inactive
C[C@@H](Oc1cc(-n2cnc3ccc(CN4CCN(C)CC4)cc32)sc1C(N)=O)c1ccccc1C(F)(F)F,Potency,[3],20.8 µM (active)
same,outcome,[4],inactive
Nc1nc(-c2nn(Cc3ccccc3F)c3ncccc23)nc(N)c1N1CCOCC1,Potency,[3],inactive
same,outcome,[4],inactive
CN(c1ncccc1CNc1nc(Nc2ccc3c(c2)CC(=O)N3)ncc1C(F)(F)F)S(C)(=O)=O,Potency,[3],4.66 µM (active)
same,outcome,[4],inactive
CC(C)C[C@H](NC(=O)CNC(=O)c1cc(Cl)ccc1Cl)B(O)O,Potency,[3],0.104 µM (active)
same,outcome,[4],inactive
CC(=O)OCCN1C(=O)c2c(C)nc3ccc(S(=O)(=O)N4CCOCC4)cc3c2C1=O,Potency,[3],inactive
same,outcome,[4],inactive
CCOc1cc2ncc(C#N)c(Nc3ccc(F)c(Cl)c3)c2cc1NC(=O)C=CCN(C)C,outcome,[4],inactive
O=C(O)[C@H](Cc1c[nH]c2ccccc12)N1C(=O)c2ccccc2C1=O,Potency,[3],inactive
same,outcome,[4],inactive
C[C@]12CC[C@H](O)CC1=CCC1C2CC[C@]2(C)C(n3cnc4ccccc43)=CCC12 (stereo partly specified),Potency,[3],inactive
same,outcome,[4],inactive
COc1ccc(CC2SC(=O)NC2=O)cc1C(=O)NCc1ccc(C(F)(F)F)cc1 (stereo unspecified),Potency,[3],inactive
same,outcome,[4],inactive
O=c1[nH]nc(Sc2ncc([N+](=O)[O-])s2)n1-c1ccc2c(c1)OCCO2,Potency,[3],6.58 µM (active)
Cc1ccc(-c2ncn(-c3ccc(Nc4nccc(-c5cccc(N6CCOCC6)c5)n4)cc3)n2)cn1,Potency,[3],0.829 µM (active)
same,outcome,[4],inactive
COCCn1c2c([n+](Cc3cnccn3)c1C)C(=O)c1ccccc1C2=O,Potency,[3],2.34 µM (active)
same,outcome,[4],inactive
CN1CC[C@@H](c2c(O)cc(O)c3c(=O)cc(-c4ccccc4Cl)oc23)[C@@H](O)C1,Potency,[3],0.739 µM (active)
